A short description of test [1]: qHTS assay to identify aromatase inhibitors - cell viability counter screen (AID 743084).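 Note: cells stimulated with testosterone during compound exposure; nearly all actives have a fitted effect of over 55% in size.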 Note: potency is the fitted concentration of half-maximal effect. On the technique in general: In qHTS, concentration-response curves come from the screen itself.
The target of test [2] is Aryl hydrocarbon receptor (Homo sapiens) (UniProt P35869). Kind of test: qHTS assay to identify small molecule that activate the aryl hydrocarbon receptor (AhR) signaling pathway (AID 743085).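 For activation: HG2L7.5c1 human HepG2 liver cells with stably integrated DRE-driven firefly reporter; series mostly up to about 70 µM.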 Note: nearly all actives have a fitted effect of over 15% in size. Note: potency is the fitted concentration of half-maximal effect. In outline: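 Steps: seed HepG2-AhR-luc cells; allow 5 h at 37C; pin-transfer test compound or vehicle; incubate 24 h at 37C; add viability dye (30 min, 37C) and read fluorescence; add luciferase substrate (30 min, RT) and read luminescence.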
Chain of Aryl hydrocarbon receptor (Homo sapiens) (P35869 whole entry, looked up): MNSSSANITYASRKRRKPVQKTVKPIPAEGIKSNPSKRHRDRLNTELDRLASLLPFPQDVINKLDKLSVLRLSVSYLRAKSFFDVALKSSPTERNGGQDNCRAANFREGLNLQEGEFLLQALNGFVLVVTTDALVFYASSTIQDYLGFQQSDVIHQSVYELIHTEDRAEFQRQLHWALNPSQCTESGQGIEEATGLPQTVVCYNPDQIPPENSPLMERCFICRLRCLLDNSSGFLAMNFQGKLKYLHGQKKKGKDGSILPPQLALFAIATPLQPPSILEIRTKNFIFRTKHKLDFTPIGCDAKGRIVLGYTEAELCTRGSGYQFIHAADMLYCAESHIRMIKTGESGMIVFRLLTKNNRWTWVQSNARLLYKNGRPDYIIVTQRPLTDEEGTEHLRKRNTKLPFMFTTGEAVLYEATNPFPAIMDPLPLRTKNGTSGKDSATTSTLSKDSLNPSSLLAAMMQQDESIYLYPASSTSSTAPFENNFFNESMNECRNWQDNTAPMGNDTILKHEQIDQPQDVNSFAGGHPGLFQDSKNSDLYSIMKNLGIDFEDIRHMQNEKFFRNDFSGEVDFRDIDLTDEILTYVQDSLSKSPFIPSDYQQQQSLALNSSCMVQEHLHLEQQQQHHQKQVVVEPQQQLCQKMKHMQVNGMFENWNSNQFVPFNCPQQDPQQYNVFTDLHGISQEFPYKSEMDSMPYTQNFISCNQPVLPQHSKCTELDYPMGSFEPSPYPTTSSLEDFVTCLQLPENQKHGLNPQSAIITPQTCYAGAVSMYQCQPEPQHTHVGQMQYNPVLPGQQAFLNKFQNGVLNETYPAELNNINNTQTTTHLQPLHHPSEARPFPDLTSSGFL

Test [3] can be described thus: qHTS assay to identify small molecule that activate the aryl hydrocarbon receptor (AhR) signaling pathway - cell viability counter screen (AID 743086). Note: nearly all actives have a fitted effect of over 45% in size. Note: potency is the fitted concentration of half-maximal effect. In a few lines:
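Cytotoxicity counter screen: CellTiter-Fluor signal (30 min, 37 C) in 4000 HepG2 cells/well carrying the DRE-luciferase reporter, following 24 h compound exposure at 37 C.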

The target in test [4] is Peroxisome proliferator-activated receptor gamma (Homo sapiens) (UniProt P37231). Kind of test: qHTS assay to identify small molecule agonists of the peroxisome proliferator-activated receptor gamma (PPARg) signaling pathway (AID 743094; active = well fitted activation curve with a large enough effect in the signal ratio in the repeat runs, not every such curve was filed as active; the % refers to the signal ratio). In a few lines: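 Beta-lactamase FRET fluorescence was the read-out after a 1 h room-temperature substrate step, following 17 h compound treatment at 37C of HEK293H cells expressing a UAS-driven bla reporter responsive to PPARg.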
Chain of Peroxisome proliferator-activated receptor gamma (Homo sapiens) (P37231 whole entry, looked up): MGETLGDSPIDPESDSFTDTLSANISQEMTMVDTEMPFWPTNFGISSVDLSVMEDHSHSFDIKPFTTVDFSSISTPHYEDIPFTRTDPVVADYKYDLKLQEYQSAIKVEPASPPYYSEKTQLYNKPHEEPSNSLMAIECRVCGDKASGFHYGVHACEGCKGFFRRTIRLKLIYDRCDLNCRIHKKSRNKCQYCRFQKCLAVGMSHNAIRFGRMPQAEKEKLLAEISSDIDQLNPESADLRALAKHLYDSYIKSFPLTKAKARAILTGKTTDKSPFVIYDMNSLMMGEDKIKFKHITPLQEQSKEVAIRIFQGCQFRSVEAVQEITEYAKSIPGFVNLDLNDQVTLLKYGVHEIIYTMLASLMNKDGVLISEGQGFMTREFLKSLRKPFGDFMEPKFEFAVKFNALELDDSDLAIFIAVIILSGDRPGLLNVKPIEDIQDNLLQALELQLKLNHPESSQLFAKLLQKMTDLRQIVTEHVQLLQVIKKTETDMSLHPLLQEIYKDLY

The target is the same in test [5]. In words: qHTS assay to identify small molecule antagonists of the peroxisome proliferator-activated receptor gamma (PPARg) signaling pathway (AID 743191; calls by dose curve; note: series mostly up to about 63 µM; nearly all actives have a fitted effect of over 30% in size). In outline:
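Beta-lactamase reporter under UAS control in HEK293H PPARg-bla cells; compound treatment 17 h at 37C. Read-out: fluorescence intensity after 1 h room-temperature incubation with LiveBLAzer B/G FRET substrate.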

Test [6] in a line: qHTS assay for small molecule agonists of the antioxidant response element (ARE) signaling pathway (AID 743202; active = well fitted activation curve with a large enough effect in the signal ratio in the repeat runs, not every such curve was filed as active; the % refers to the signal ratio). In outline:
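Quantitative high-throughput format in HepG2 cells bearing an integrated ARE-beta-lactamase reporter. Compound exposure lasted 16 h at 37 C, and fluorescence was read 2 h after adding LiveBLAzer B/G substrate at room temperature.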

A short description of test [7]: qHTS assay for small molecule agonists of the antioxidant response element (ARE) signaling pathway - cell viability counter screen (AID 743203; calls by dose curve; note: nearly all actives have a fitted effect of over 55% in size). In outline:
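HepG2 cells carrying ARE-driven beta-lactamase; 2,000 cells/well; 5 hrs plating; compound pinned from DMSO; 16 hrs 37C/5% CO2; CellTiter-Glo added; 30 min RT; luminescence.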

Test [8] in a line: qHTS assay for small molecule activators of the heat shock response signaling pathway - cell viability counter screen (AID 743209). Note: nearly all actives have a fitted effect of over 50% in size. In outline:
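Luminescence from CellTiter-Glo, added after the beta-lactamase FRET read, gave the viability signal. Cells were HSE-bla HeLa treated with DMSO-dissolved compounds for 5 h at 37 C following overnight plating.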

Test [9] in a line: qHTS assay for small molecule activators of the heat shock response signaling pathway (AID 743210; active = well fitted activation curve with a large enough effect in the signal ratio in the repeat runs, with a control signal flat, not every such curve was filed as active; the % refers to the signal ratio;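 note: HeLa cells with beta-lactamase reporter driven by heat shock elements; series mostly up to about 63 µM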). In a few lines:
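HeLa HSE-bla cells, overnight plating; cpd in DMSO 5 h, 37 C; LiveBLAzer B/G FRET substrate 2.5 h RT; fluorescence intensity read.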

Test [10] in a line: qHTS assay to identify small molecule agonists of the peroxisome proliferator-activated receptor delta (PPARd) signaling pathway - cell viability counter screen (AID 743211). Note: nearly all actives have a fitted effect of over 55% in size. In a few lines:
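Viability of GeneBLAzer PPARd UAS-bla HEK293H cells was assessed after 17 h compound incubation at 37C, using CellTiter-Glo reagent added after the reporter read and luminescence recorded 30 min later.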

Test [11] has as its target Peroxisome proliferator-activated receptor delta (Homo sapiens) (UniProt Q03181). Kind of test: qHTS assay to identify small molecule agonists of the peroxisome proliferator-activated receptor delta (PPARd) signaling pathway (AID 743212; calls by dose curve). In outline:
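HEK293H PPARd-bla cells; 5 h preincubation 37 C/5% CO2; compound (DMSO) 37 C; LiveBLAzer B/G FRET substrate 2 h RT; fluorescence intensity.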

Test [12] can be described thus: qHTS assay to identify small molecule antagonists of the peroxisome proliferator-activated receptor delta (PPARd) signaling pathway - cell viability counter screen (AID 743213). Note: nearly all actives have a fitted effect of over 50% in size. In outline: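 Luminescence from CellTiter-Glo, added after the bla read and incubated 30 min at room temperature, gives viability of HEK293H PPARd-bla cells exposed to compounds for 17 h at 37 C with 300 nM L165041.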

Test [13] concerns the target Peroxisome proliferator-activated receptor delta (Homo sapiens) (UniProt Q03181). In words: qHTS assay to identify small molecule antagonists of the peroxisome proliferator-activated receptor delta (PPARd) signaling pathway (AID 743215; active = well fitted inhibition curve with a large enough effect in the signal ratio in the repeat runs, not every such curve was filed as active; the % refers to the signal ratio;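 note: cells stimulated with agonist L165041 at 300 nM final during compound exposure; series mostly up to about 62 µM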). In outline: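 Read-out is beta-lactamase FRET fluorescence, measured 2 h after substrate addition at room temperature. Beforehand, UAS-bla HEK293H cells carrying the PPARd reporter were exposed to compounds with L165041 at 300 nM final for 17 h at 37 C.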

The nature of test [14]: qHTS assay to identify small molecule agonists of the farnesoid-X-receptor (FXR) signaling pathway - cell viability counter screen (AID 743218). Note: nearly all actives have a fitted effect of over 45% in size. In outline:
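HEK 293T FXR-bla cells; 5 h pre-incubation, 16 h compound exposure at 37 C; LiveBLAzer substrate 2 h RT, then CellTiter-Glo 30 min RT, luminescence.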

Test [15] can be described thus: qHTS assay to identify small molecule antagonists of the farnesoid-X-receptor (FXR) signaling pathway - cell viability counter screen (AID 743221; active = well fitted cell-killing curve with a large enough effect in the repeat runs, not every such curve was filed as active; note: nearly all actives have a fitted effect of over 50% in size). In a few lines: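 Quantitative HTS of the Tox21 10K library run in parallel with the beta-lactamase reporter read. HEK 293T cells carrying a UAS-driven bla reporter got compound and 50 uM CDCA (final) for 16 h; ATP-based luminescence followed.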

Test [16] can be described thus: qHTS assay to identify small molecule antagonists of the peroxisome proliferator-activated receptor gamma (PPARg) signaling pathway - cell viability counter screen (AID 743194). Note: nearly all actives have a fitted effect of over 55% in size. In outline: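 Viability was measured as CellTiter-Glo luminescence in GeneBLAzer PPARg UAS-bla HEK293H cells. These cells had been exposed 17 h at 37 C to compounds together with rosiglitazone at 50 nM final, with the beta-lactamase readout taken in the same wells.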

Test [17] deals with Bile acid receptor (Homo sapiens) (UniProt Q96RI1). In words: qHTS assay to identify small molecule antagonists of the farnesoid-X-receptor (FXR) signaling pathway (AID 743217; active = well fitted inhibition curve with a large enough effect in the signal ratio in the repeat runs, not every such curve was filed as active; the % refers to the signal ratio). In a few lines: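 HEK 293T FXR-UAS-bla, 5000 cells/well; compound + CDCA 50 uM final; 16 h, 37 °C; B/G FRET substrate 2 h RT; fluorescence.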
Chain of Bile acid receptor (Homo sapiens) (Q96RI1 whole entry, looked up): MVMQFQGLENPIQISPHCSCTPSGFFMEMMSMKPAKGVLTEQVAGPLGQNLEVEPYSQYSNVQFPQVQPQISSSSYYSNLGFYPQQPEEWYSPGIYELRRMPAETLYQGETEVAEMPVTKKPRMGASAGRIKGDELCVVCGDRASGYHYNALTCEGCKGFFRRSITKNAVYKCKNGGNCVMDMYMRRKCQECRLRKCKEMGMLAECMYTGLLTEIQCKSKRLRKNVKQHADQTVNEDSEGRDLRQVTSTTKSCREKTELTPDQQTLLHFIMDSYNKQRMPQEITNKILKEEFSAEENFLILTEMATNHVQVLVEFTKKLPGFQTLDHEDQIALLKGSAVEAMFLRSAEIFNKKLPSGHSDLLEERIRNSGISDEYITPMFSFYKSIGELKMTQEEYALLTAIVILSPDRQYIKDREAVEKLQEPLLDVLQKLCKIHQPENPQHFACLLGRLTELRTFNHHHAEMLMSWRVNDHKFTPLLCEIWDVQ
The target is the same in test [18]. Kind of test: qHTS assay to identify small molecule agonists of the farnesoid-X-receptor (FXR) signaling pathway (AID 743220; active = well fitted activation curve with a large enough effect in the signal ratio in the repeat runs, not every such curve was filed as active; the % refers to the signal ratio). In a few lines:
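Beta-lactamase reporter under UAS control in GeneBLAzer FXR HEK 293T cells (5000/well) measured with LiveBLAzer FRET substrate after 2 h at room temperature. Compound exposure lasted 16 h at 37C.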

Test [19] concerns the target Vitamin D3 receptor (Homo sapiens) (UniProt P11473). Kind of test: qHTS assay to identify small molecule agonists of the vitamin D receptor (VDR) signaling pathway (AID 743222; calls by dose curve). In outline: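 VDR-bla cells, 2,000/well; 4 h preincubation 37C; cpd (DMSO) 16 h; LiveBLAzer B/G substrate 2 h RT; fluorescence intensity read.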
Test [20] shares this target. In words: qHTS assay to identify small molecule antagonists of the vitamin D receptor (VDR) signaling pathway (AID 743223; active = well fitted inhibition curve with a large enough effect in the signal ratio in the repeat runs, not every such curve was filed as active; the % refers to the signal ratio). In outline:
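Fluorescence from LiveBLAzer B/G FRET substrate, read after 2 h at room temperature, reflects beta-lactamase reporter activity in VDR-bla cells treated 16 h at 37C with compounds and agonist 1alpha,25-dihydroxyvitamin D3 (3 nM final).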

The values below come from PubChem BioAssay (Tox21).

Where “and” joins values, the source holds several entries; their conditions need not be identical. Equal entries are not always repeated. Inconclusive results are not listed. Calls of active or inactive are those of the source. Unless noted, calls come from the whole dose curve; as a rule, active = well fitted curve in the direction sought with a large enough effect in the repeat runs; inconclusive = weak or mixed curves; inactive = no such curve, though single readings can be large; an effect the other way counts as inactive or inconclusive.

Chain of Peroxisome proliferator-activated receptor delta (Homo sapiens) (Q03181 whole entry, looked up): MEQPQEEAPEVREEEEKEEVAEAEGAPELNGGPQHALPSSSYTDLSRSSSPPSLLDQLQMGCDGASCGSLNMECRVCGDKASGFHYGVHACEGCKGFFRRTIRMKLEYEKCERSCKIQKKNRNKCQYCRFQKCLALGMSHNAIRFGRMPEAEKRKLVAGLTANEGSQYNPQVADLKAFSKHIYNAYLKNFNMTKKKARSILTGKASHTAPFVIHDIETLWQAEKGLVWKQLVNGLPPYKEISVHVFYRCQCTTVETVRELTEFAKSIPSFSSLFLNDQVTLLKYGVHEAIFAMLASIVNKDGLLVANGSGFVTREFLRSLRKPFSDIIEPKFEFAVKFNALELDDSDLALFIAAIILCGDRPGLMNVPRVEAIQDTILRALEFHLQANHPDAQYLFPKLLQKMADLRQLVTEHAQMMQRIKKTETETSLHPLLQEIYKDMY
Chain of Vitamin D3 receptor (Homo sapiens) (P11473 whole entry, looked up): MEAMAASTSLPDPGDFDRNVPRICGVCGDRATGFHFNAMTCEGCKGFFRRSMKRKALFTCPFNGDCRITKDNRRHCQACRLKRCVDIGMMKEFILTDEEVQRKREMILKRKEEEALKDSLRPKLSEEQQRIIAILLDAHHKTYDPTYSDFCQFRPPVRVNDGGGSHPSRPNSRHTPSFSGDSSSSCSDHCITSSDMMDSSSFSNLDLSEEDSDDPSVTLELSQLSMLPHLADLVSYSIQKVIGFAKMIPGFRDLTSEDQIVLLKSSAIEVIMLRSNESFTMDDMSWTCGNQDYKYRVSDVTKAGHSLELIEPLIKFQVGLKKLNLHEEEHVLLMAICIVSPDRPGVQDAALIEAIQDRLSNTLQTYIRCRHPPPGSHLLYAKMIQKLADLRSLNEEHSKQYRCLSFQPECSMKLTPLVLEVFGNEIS

In the case of `Clc1cc(Cl)c(Cl)cc1Cl`, the Potency result in test [1], in [2], in [3], in [5], in test [6] and in [7] was “inactive” throughout. In addition, the Potency result in test [8], in test [10], in test [12], in test [14] and in test [15] was “inactive” throughout. Moreover, the molecule was called inactive in [4], in [9], in [11] and in [13].

Turning to `O=C(O)c1cc(-c2ccccc2)nc2ccccc12`, the Potency result in [1], in test [3], in test [5], in test [16], in [6] and in test [7] was “inactive” each time. The Potency result in test [8], in test [10], in test [14], in test [15], in test [19] and in [20] was “inactive” throughout. The Potency in [2] was 58.4 µM (active). Moreover, the result in [9], in test [11], in [13], in [17] and in test [18] was inactive.

Take `NC(=O)/N=N/C(N)=O`: the Potency entry in test [1], in test [2], in test [3], in test [16], in test [6] and in test [7] was “inactive” throughout. Besides, the Potency result in test [8], in test [10], in test [12], in test [14], in [15] and in [19] was “inactive” in each case. The Potency entry in test [20] is “inactive”. Moreover, the call in test [4], in test [11], in test [13], in test [17] and in test [18] was inactive.

As to `O=S(=O)(O)CCS`, the Potency result in [1], in [2], in test [3], in [5], in [6] and in [7] was “inactive” throughout. The Potency result in [8], in test [10], in [12], in test [14] and in test [15] was “inactive” each time. Moreover, the molecule was classed as inactive in [4], in test [9], in test [11], in test [13], in test [17] and in [18].

With `O=C(c1cc(O)c(O)c(O)c1)c1ccc(O)c(O)c1O`, the results for the Potency in test [1], in test [2] and in [3] were 34.3 µM (active), 15.4 µM (active) and 30.5 µM (active), respectively. The Potency entry in [5], in test [16], in [7], in [8], in test [10] and in test [12] was “inactive” each time. In addition, the Potency entry in [14], in test [15], in test [19] and in [20] was “inactive” each time. In addition, the molecule was called inactive in [9], in test [11], in test [13], in test [17] and in test [18].

For the molecule `CC1=C(CC(=O)O)c2cc(F)ccc2/C1=C\c1ccc(S(C)=O)cc1` (centres undefined), the Potency result in [1], in [3], in [7], in test [8], in test [10] and in [12] was “inactive” throughout. In addition, the Potency result in [14] and in [15] was “inactive” throughout. The Potency in test [2] was 13.3 µM (active) and 24.3 µM (active). For the same molecule, the molecule was called inactive in test [4], in test [9] and in [13].

Turning to `C=C(C#N)C(=O)OCC`, the Potency entry in test [1], in [2], in [3], in test [6], in test [7] and in test [8] was “inactive” throughout. The Potency entry in test [10], in [12], in [14] and in test [15] was “inactive” in each case. The molecule was called inactive in test [4], in test [9] and in test [11].

On to `c1ccc2ccccc2c1`, for which the Potency entry in test [1], in [2], in test [3], in [5], in [6] and in test [7] was “inactive” in each case. The Potency entry in test [8], in test [10], in test [12], in [14], in test [15] and in [19] was “inactive” throughout. The Potency result in [20] was “inactive”. In addition, the outcome in test [4], in [9], in test [11], in test [13], in test [17] and in test [18] was inactive.

With `O=C1O[C@H](CO)[C@@H](O)[C@H](O)[C@H]1O`, the Potency result in test [1], in [2], in test [3], in test [5], in test [6] and in [7] was “inactive” throughout. Moreover, the Potency result in test [8], in [10], in [12], in [14], in test [15] and in test [19] was “inactive” each time. Moreover, in test [20], the Potency result was “inactive”. Also, the molecule was classed as inactive in test [4], in test [9], in [11], in test [13], in test [17] and in [18].
